Data from the supplement of paper PMC10849652.
Of roughly 7,900 targets only a part is listed; those with a hit were picked by preference. About 0.6% of all pairs of compound and target were hits.

Tests used:
Test in all cases: log2 fold change, soluble protein after heating vs DMSO (PISA); higher = thermal stabilisation; K562 cells, 10 uM, 30 min; active = over 0.2 and 3.5 SD of the protein, either way, in both replicates (recomputed)
[1] = compound: CS(=O)(=O)c1ccc(-c2cnc(N)c(C(=O)Nc3ccccc3)n2)cc1
How it was run: (§1)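 Aliquots of K562 cells (2×10^6 cells/mL) treated with 10 μM compound for 30 min were heated for 3 min over 48°C-58°C. After pooling and extraction in PBS with 0.5% NP-40 at 4°C, soluble protein from a 21,000xg, 90 min spin was quantified by TMTpro 16plex LC-MS/MS with channel sums equalised. Thermal stability is expressed against control samples, from duplicates, as a log2 fold change.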

[2] = compound: C[C@@H](Oc1cc(-c2cnn(C3CCNCC3)c2)cnc1N)c1c(Cl)ccc(F)c1Cl [crizotinib]
How it was run: as §1

[3] = compound: C[C@@H]1COCCN1C2=NC(=NC(=C2)C3(CC3)S(=O)(=O)C)C4=C5C=CNC5=CC=C4
How it was run: as §1

[4] = compound: C[C@H](C1=CC=C(C=C1)C(=O)NC2=C3C=CNC3=NC=C2)N
How it was run: as §1

[5] = compound: C[C@H](Nc1ncnc2nc[nH]c12)c1cc2cccc(Cl)c2c(=O)n1-c1ccccc1 [duvelisib]
How it was run: as §1

[6] = compound: Cc1cc(Nc2cc(N3CCN(C)CC3)nc(Sc3ccc(NC(=O)C4CC4)cc3)n2)n[nH]1 [tozasertib]
How it was run: as §1

[7] = compound: Cc1cc(SCc2sc(-c3ccc(C(F)(F)F)cc3)nc2C)ccc1OCC(=O)O
How it was run: as §1

[8] = compound: Cc1ccc(-n2nc(C(C)(C)C)cc2NC(=O)Nc2ccc(OCCN3CCOCC3)c3ccccc23)cc1 [doramapimod]
How it was run: as §1

[9] = compound: Cc1cc(Nc2cc(CN3CCOCC3)c3nc(C)c(Cc4ccc(Cl)cc4F)n3n2)n[nH]1 [gandotinib]
How it was run: as §1

[10] = compound: Cc1ccc(C(=O)N(CCCN)[C@@H](c2nc3cc(Cl)ccc3c(=O)n2Cc2ccccc2)C(C)C)cc1 [ispinesib]
How it was run: as §1

Measured: log2 fold change

EZH2 isoform 2 (UniProt Q15910)
inactive: [1] -0.012 | [2] -0.196 | [3] -0.039 | [4] 0.072 | [5] -0.112 | [6] -0.12 | [7] 0.279 | [8] 0.095

EXTL2 (UniProt Q9UBQ6)
inactive: [1] 0.132 | [2] 0.111 | [3] 0.014 | [4] -0.227 | [5] -0.015 | [9] 0.068 | [6] 0.141 | [7] -0.046 | [8] -0.01 | [10] 0.108

DCAF6 isoform 3 (UniProt Q58WW2)
Sequence of UniProt Q58WW2 (Q58WW2 whole entry, looked up): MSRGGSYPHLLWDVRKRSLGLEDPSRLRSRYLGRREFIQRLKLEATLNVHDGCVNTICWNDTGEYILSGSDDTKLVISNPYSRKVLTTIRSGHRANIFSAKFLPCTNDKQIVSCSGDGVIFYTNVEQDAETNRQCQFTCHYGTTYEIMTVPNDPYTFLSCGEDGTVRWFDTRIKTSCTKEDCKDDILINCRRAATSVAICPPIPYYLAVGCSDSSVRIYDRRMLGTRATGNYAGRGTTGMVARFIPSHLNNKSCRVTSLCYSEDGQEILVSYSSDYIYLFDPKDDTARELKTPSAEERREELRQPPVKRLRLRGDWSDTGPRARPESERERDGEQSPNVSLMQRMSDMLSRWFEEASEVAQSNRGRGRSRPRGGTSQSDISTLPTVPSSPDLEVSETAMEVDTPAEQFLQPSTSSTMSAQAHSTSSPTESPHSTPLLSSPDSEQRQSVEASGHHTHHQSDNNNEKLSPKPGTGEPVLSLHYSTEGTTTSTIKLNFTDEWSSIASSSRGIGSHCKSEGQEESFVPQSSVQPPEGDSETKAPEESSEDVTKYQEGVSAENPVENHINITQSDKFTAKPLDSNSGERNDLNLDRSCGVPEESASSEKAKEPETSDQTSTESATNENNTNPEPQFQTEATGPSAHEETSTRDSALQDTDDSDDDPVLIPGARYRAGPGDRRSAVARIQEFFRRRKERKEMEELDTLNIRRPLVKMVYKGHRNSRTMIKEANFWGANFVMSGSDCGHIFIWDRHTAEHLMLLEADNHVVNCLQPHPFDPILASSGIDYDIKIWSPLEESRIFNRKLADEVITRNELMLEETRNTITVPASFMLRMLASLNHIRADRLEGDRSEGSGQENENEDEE
inactive: [1] -0.008 | [2] 0.132 | [3] 0.026 | [4] -0.054 | [5] 0.025 | [9] -0.024 | [6] -0.034 | [7] -0.058 | [8] 0.056 | [10] 0.027

FAM193B (UniProt Q96PV7)
inactive: [1] -0.065 | [2] -0.081 | [3] -0.097 | [4] 0.348 | [5] -0.18 | [6] 0.062 | [7] -0.189 | [8] -0.046

EIF4E2 (UniProt O60573)
Sequence of UniProt O60573 (O60573 whole entry, looked up): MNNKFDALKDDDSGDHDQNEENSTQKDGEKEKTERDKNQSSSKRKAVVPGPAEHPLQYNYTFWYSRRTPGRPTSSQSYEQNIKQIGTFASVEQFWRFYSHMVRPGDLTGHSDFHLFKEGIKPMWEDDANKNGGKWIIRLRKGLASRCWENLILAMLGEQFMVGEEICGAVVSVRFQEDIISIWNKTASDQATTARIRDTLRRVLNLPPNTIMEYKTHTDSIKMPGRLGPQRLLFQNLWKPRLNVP
inactive: [1] 0.151 | [2] -0.018 | [3] -0.027 | [4] 0.085 | [5] 0.037 | [6] 0.044 | [7] 0.07 | [8] -0.069 | [10] -0.087

FAM207A (UniProt Q9NSI2)
Sequence of UniProt Q9NSI2 (Q9NSI2 whole entry, looked up): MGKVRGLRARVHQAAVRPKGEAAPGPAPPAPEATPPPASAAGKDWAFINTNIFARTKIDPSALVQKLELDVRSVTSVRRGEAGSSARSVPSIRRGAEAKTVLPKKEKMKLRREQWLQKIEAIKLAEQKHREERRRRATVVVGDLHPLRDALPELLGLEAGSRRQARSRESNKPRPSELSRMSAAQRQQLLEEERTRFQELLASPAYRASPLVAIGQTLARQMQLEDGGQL
inactive: [1] 0.009 | [2] 0.075 | [3] 0.08 | [5] 0.128 | [9] -0.039 | [6] 0.053 | [7] -0.098 | [8] 0.101 | [10] -0.077

DPH5 isoform 5 (UniProt Q9H2P9)
inactive: [1] 0.017 | [2] 0.092 | [3] 0.072 | [4] -0.046 | [5] 0.077 | [9] -0.011 | [6] -0.01 | [7] -0.01 | [8] -0.025 | [10] 0.076

CWF19L2 (UniProt Q2TBE0)
active: [9] 0.777
inactive: [1] -0.024 | [2] -0.034 | [4] 0.027 | [5] -0.1 | [6] -0.016 | [7] -0.001 | [8] -0.021 | [10] -0.115

DYNC1I2 isoform 2 (UniProt Q13409)
active: [4] -0.647
inactive: [1] 0.185 | [2] -0.05 | [3] -0.02 | [6] 0.044 | [8] -0.079 | [10] 0.06

ELAC1 (UniProt Q9H777)
inactive: [1] -0.045 | [2] 0.011 | [3] -0.13 | [4] -0.137 | [5] 0.062 | [9] -0.021 | [7] 0.004 | [8] 0.007

DTWD1 (UniProt Q8N5C7)
inactive: [1] 0.053 | [2] 0.067 | [3] 0.061 | [4] 0.014 | [5] 0.015 | [9] 0.098 | [6] 0.029 | [7] 0.012 | [8] 0.009 | [10] -0.001

CTSC (UniProt P53634)
Sequence of UniProt P53634 (P53634 whole entry, looked up): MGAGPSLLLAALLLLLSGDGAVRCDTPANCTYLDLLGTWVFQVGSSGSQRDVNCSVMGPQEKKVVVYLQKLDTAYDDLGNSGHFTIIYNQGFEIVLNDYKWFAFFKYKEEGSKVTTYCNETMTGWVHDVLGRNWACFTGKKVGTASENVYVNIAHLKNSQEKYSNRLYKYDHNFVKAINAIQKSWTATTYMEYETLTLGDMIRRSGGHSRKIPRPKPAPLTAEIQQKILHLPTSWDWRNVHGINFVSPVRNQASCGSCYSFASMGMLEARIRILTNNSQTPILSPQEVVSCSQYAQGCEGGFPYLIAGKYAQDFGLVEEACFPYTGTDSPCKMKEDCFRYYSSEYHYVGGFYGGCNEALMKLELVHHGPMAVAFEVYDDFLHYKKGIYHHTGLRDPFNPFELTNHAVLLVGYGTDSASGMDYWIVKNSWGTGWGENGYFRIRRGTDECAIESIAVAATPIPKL
inactive: [1] 0.042 | [2] -0.037 | [3] -0.015 | [4] -0.062 | [5] 0.018 | [9] 0 | [6] 0.063 | [7] -0.047 | [8] 0.013 | [10] -0.057

DCP2 (UniProt Q8IU60)
active: [2] 0.779
inactive: [1] -0.211 | [3] 0.119 | [4] 0.009 | [5] -0.049 | [6] 0.219 | [7] 0.095 | [8] 0.147 | [10] -0.045

CTSH (UniProt P09668)
Sequence of UniProt P09668 (P09668 whole entry, looked up): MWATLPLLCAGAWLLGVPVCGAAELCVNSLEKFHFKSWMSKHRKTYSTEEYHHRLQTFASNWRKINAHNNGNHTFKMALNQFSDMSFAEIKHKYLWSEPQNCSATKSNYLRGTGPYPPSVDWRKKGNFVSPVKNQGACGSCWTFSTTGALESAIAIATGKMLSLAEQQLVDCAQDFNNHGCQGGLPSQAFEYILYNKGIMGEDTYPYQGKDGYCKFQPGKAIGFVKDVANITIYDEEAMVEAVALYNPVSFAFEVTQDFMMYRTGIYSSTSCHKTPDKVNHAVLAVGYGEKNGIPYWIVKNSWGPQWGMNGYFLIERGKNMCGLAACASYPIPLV
active: [2] -0.249
inactive: [1] 0.032 | [3] 0.074 | [4] -0.02 | [5] -0.034 | [9] 0.031 | [6] -0.068 | [7] -0.068 | [8] 0.023 | [10] -0.221

DNAJC24 (UniProt Q6P3W2)
Sequence of UniProt Q6P3W2 (Q6P3W2 whole entry, looked up): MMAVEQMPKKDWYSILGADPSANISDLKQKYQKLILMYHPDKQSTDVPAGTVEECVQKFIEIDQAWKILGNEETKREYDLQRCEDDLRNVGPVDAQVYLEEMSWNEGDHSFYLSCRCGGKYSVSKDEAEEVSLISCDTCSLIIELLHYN
inactive: [1] -0.054 | [2] 0.055 | [3] -0.031 | [4] -0.004 | [5] -0.028 | [6] 0.05 | [7] -0.024 | [8] 0.038 | [10] 0.01

ELOVL1 (UniProt Q9BW60)
inactive: [1] 0.082 | [2] -0.182 | [3] -0.065 | [4] -0.14 | [5] 0.124 | [9] -0.206 | [6] -0.003 | [7] 0.078 | [8] -0.082 | [10] -0.297

DNAJC1 (UniProt Q96KC8)
inactive: [1] -0.021 | [2] -0.148 | [3] 0.009 | [4] 0.023 | [5] 0.027 | [9] -0.094 | [6] -0.035 | [7] 0.009 | [8] 0.002
active: [10] -0.356

DCTPP1 (UniProt Q9H773)
inactive: [1] -0.025 | [2] 0.142 | [3] 0.179 | [4] -0.177 | [5] 0.072 | [9] -0.004 | [6] 0.024 | [7] -0.064 | [8] -0.002 | [10] 0.203

CUTA isoform 2 (UniProt O60888)
Sequence of UniProt O60888 (O60888 whole entry, looked up): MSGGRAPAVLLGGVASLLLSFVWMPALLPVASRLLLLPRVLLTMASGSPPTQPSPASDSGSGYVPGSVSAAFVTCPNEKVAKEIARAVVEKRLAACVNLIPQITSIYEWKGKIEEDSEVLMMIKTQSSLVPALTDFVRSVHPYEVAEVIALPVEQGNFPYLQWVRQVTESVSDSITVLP
inactive: [1] 0.073 | [2] -0.045 | [3] 0.021 | [4] -0.001 | [5] 0.01 | [9] 0.131 | [6] -0.05 | [7] -0.049 | [8] -0.019 | [10] 0.109

ENTPD7 (UniProt Q9NQZ7)
inactive: [1] 0.256 | [2] 0.084 | [3] -0.037 | [5] -0.178 | [6] 0.185 | [7] 0.014 | [8] 0.025

EXOC7 (UniProt Q9UPT5)
inactive: [1] -0.062 | [2] -0.25 | [3] -0.028 | [4] 0.034 | [5] 0.027 | [9] -0.122 | [6] 0.027 | [7] 0.05 | [8] -0.029
active: [10] -0.346

ESYT1 isoform 2 (UniProt Q9BSJ8)
Sequence of UniProt Q9BSJ8 (Q9BSJ8 whole entry, looked up): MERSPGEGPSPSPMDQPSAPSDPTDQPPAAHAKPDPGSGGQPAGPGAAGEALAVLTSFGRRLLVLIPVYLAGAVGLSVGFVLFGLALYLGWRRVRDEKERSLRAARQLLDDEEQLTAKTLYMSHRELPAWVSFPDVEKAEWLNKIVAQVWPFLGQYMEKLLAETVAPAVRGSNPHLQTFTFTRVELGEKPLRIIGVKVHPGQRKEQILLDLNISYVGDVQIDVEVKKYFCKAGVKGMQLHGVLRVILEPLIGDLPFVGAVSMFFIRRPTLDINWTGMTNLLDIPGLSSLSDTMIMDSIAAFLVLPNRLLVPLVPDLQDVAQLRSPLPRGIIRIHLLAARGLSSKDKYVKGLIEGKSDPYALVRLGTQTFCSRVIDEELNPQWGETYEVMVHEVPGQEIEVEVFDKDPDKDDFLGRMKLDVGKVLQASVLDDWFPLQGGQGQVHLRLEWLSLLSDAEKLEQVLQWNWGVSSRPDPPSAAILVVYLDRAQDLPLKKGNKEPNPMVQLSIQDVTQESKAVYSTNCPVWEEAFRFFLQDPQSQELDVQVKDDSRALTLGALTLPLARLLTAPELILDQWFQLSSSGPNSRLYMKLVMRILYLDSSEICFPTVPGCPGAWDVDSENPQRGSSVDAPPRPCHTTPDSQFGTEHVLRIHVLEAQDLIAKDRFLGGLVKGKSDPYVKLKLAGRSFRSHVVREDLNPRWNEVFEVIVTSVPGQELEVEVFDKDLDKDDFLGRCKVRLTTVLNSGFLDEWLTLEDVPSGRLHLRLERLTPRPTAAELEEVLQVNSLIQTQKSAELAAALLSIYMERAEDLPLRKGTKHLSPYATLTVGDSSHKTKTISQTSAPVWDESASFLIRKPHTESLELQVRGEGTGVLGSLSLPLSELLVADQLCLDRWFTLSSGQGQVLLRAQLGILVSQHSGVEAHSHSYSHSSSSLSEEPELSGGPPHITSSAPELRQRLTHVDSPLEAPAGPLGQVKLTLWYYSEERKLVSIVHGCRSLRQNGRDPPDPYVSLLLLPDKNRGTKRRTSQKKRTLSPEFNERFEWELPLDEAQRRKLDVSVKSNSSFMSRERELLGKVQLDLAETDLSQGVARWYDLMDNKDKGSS
inactive: [1] 0.021 | [2] -0.134 | [3] -0.076 | [4] 0.069 | [5] 0.014 | [9] 0.024 | [6] -0.017 | [7] 0.11 | [8] 0.083 | [10] -0.265

EIF3J isoform 2 (UniProt O75822)
Sequence of UniProt O75822 (O75822 whole entry, looked up): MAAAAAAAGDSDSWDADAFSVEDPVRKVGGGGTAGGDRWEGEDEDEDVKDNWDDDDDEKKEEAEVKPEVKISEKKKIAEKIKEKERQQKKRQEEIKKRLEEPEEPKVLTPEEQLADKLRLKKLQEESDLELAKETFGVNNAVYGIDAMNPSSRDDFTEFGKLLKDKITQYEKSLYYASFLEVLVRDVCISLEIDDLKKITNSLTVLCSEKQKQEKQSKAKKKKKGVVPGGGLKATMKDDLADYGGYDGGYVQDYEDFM
inactive: [1] 0.035 | [2] 0.049 | [3] -0.043 | [5] 0.161 | [6] -0.136 | [7] -0.038 | [8] 0.011

EOGT (UniProt Q5NDL2)
Sequence of UniProt Q5NDL2 (Q5NDL2 whole entry, looked up): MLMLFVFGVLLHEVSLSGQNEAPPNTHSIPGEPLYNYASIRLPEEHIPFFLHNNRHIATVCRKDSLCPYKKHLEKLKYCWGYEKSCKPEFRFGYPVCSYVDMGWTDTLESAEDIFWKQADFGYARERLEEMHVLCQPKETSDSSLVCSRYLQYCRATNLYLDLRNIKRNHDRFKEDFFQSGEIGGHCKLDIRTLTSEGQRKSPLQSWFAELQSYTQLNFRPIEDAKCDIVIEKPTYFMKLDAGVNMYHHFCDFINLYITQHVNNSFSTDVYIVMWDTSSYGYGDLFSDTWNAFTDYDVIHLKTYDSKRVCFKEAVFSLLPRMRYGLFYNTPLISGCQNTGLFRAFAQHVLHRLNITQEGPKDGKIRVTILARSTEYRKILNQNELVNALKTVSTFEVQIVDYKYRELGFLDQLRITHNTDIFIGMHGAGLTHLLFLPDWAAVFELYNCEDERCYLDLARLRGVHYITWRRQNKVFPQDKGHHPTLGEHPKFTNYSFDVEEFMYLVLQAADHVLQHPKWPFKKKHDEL
inactive: [1] 0.052 | [2] 0 | [3] -0.054 | [4] 0.069 | [5] 0.045 | [9] -0.003 | [6] -0.05 | [7] -0.137 | [8] 0.068 | [10] -0.006

FAM177A1 isoform 2 (UniProt Q8N128)
inactive: [1] 0.018 | [2] -0.109 | [3] 0.059 | [4] -0.063 | [5] 0.012 | [9] -0.102 | [6] -0.072 | [7] -0.027 | [8] -0.012 | [10] -0.082

DDX5 (UniProt P17844)
Sequence of UniProt P17844 (P17844 whole entry, looked up): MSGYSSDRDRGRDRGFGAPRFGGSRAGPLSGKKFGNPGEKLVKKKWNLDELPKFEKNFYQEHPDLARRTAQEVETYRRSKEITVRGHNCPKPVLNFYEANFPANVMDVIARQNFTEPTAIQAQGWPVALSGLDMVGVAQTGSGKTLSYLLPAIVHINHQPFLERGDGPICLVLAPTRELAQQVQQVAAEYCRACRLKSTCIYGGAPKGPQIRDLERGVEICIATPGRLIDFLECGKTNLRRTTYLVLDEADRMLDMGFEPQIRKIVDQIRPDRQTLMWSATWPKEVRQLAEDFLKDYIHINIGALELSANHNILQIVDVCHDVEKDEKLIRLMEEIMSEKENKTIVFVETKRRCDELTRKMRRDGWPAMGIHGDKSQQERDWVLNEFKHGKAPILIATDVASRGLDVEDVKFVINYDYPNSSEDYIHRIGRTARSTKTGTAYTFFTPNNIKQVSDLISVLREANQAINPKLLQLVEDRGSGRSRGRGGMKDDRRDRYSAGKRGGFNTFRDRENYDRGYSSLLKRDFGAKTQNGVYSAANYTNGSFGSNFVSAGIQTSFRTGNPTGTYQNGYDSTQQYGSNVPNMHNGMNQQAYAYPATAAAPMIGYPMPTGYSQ
inactive: [1] 0.035 | [2] -0.16 | [3] 0.135 | [4] 0.125 | [5] 0.041 | [9] -0.016 | [6] 0.012 | [7] 0.165 | [8] -0.044 | [10] 0.052

FAM118B (UniProt Q9BPY3)
inactive: [1] 0.099 | [2] -0.169 | [3] -0.007 | [4] 0.107 | [9] -0.101 | [6] 0.019 | [8] -0.003 | [10] 0.046

DSN1 (UniProt Q9H410)
inactive: [1] -0.015 | [2] -0.016 | [3] 0.086 | [4] -0.05 | [5] 0.098 | [6] 0.026 | [7] -0.07 | [8] 0.007 | [10] 0.055

EHBP1 (UniProt Q8NDI1)
inactive: [4] 0.158 | [9] 0.015 | [6] 0.043

EIF4G3 isoform 3 (UniProt O43432)
inactive: [1] 0.053 | [2] -0.106 | [4] 0.074 | [5] -0.082 | [6] -0.013 | [7] 0.075 | [8] 0.013 | [10] -0.02

FAM135A (UniProt Q9P2D6)
inactive: [1] 0.087 | [3] 0.038
